# About 83,000 compounds went through this panel and 20% of them were active in at least one assay; those are over-represented in the sample as a whole.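 Cells were grown in 96-well plates and exposed to the test compound at a single concentration for 48 hours; results are reported as percent growth, with values below 10 considered active.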 A number with no mark means an inactive call. Calls of active or inactive are those of the source.
# How the values were obtained:
# Experiment in all cases: NCI-60 one-dose screen, 48 h (100 = growth as untreated, 0 = no growth, -100 = all killed)
# Conditions in all cases: 10 µM unless noted
# SR leukemia = test system: SR leukemia
# RPMI-8226 leukemia = test system: RPMI-8226 leukemia
# OVCAR-8 ovarian = test system: OVCAR-8 ovarian
# OVCAR-5 ovarian = test system: OVCAR-5 ovarian
# SK-OV-3 ovarian = test system: SK-OV-3 ovarian
# IGROV1 ovarian = test system: IGROV1 ovarian
# OVCAR-3 ovarian = test system: OVCAR-3 ovarian
# HS 578T breast = test system: HS 578T breast
# NCI/ADR-RES ovarian = test system: NCI/ADR-RES ovarian
# OVCAR-4 ovarian = test system: OVCAR-4 ovarian
Structure (SMILES),growth (SR leukemia),growth (RPMI-8226 leukemia),growth (OVCAR-8 ovarian) [%],growth (OVCAR-5 ovarian),growth (SK-OV-3 ovarian),growth (IGROV1 ovarian),growth (OVCAR-3 ovarian),growth (HS 578T breast),growth (NCI/ADR-RES ovarian),growth (OVCAR-4 ovarian)
COc1ccc(C(=O)c2cc(OC)c(OC)c(OC)c2)cc1/C=C/C(=O)c1ccc(OC)c(OC)c1,3.96% (active),8.82% (active),26.1,0.936% (active),38.4%,29.7%,-22.1% (active),31.5%,19%,
COc1ccc(C2=CC(c3ccc(Oc4ccnc5cc(Cl)ccc45)c(OC)c3)c3c(nc(OC)[nH]c3=O)N2)cc1 (configuration not stated),13.4%,28.8%,,115%,102%,86.6%,58%,97.1%,71.1%,63.9%
CN1CCN(CCCOc2ccc3nc(Nc4ccc(C(F)(F)F)c(Cl)c4)ccc3c2)CC1,-6.45% (active),-6.92% (active),31.3,22.4%,55.5%,13.7%,-11.8% (active),16.3%,20.4%,
FC(F)(F)c1cccc(-n2nnc3cnc(Nc4ccc(N5CCCCC5)cc4)nc32)c1,29.2%,90.9%,37.5,74.3%,80.2%,88.8%,82.4%,76.5%,76.9%,
Cc1ccc2c(c1)C(=O)C(c1c(-c3[nH]c(=O)c4ccc(C)cc4c3O)c(O)c3ccccc3c1O)=NC2=O,23.1%,32.8%,,66.4%,44%,6.46% (active),-38.7% (active),32.4%,14.9%,25.2%
Oc1ccc(N=Cc2ccccc2)cc1,30.9%,55.4%,86.8,104%,119%,97.1%,7.09% (active),103%,101%,
O=C(Nc1ccc(OCc2nnc(-c3ccc(Cl)cc3)o2)c(F)c1)Nc1ccc(Cl)c(Cl)c1,21.4%,57%,60.2,66.6%,60.6%,66.5%,25.9%,32%,65.2%,
COc1cc(/C=C\c2cc(OC)c(OC)c(OC)c2)cc(N/C=C\C(=O)c2c[nH]c3ccccc23)c1OC,-36.8% (active),-32.8% (active),33.8,35.3%,90.1%,40.5%,-93.6% (active),67.5%,73.5%,
OCc1c(-c2ccccc2)nc2sccn12,103%,111%,67.5,109%,110%,88.2%,116%,77.7%,105%,
c1cncc(CNc2ccccc2-c2nnc(Nc3ccc4c(c3)OCCO4)o2)c1,14.1%,,27.1,43.9%,-4.48% (active),40.9%,-50.3% (active),77.9%,6.09% (active),44%
COC1=CC(c2ccc[nH]2)=N/C1=C\c1[nH]c(C)c(C(=O)CCCCC(=O)NCc2ccccc2)c1C,91%,65.6%,,47.3%,83.3%,,-5.91% (active),72%,42%,50.8%
O=C(CSc1nc(-c2ccc(Cl)cc2)cn1-c1ccc(Cl)cc1)c1ccc(Br)cc1,92.7%,86.1%,,84.1%,79%,59.9%,84.9%,,70.6%,9.78% (active)
Nc1cccc2c1CN(C1CCC(=O)NC1=O)C2=O (configuration not stated),71.8%,109%,,95.6%,93.1%,29.8%,108%,112%,104%,105%
CCNC(=O)CCCCC(=O)c1c(C)[nH]c(/C=C2\N=C(c3ccc[nH]3)C=C2OC)c1C,45.6%,51.6%,,66.3%,57.7%,,-77.9% (active),54.9%,15.4%,-59.4% (active)
O=Nc1c(-c2c(O)[nH]c3ccc([N+](=O)[O-])cc23)[nH]c2ccc(O)cc12,0.378% (active),-7.92% (active),,110%,-9.52% (active),6.36% (active),4.31% (active),1.21% (active),42%,19.7%

# Source: PubChem BioAssay (NCI)
